# Screening data (PubChem BioAssay)
# CYP2C9 activ = activators of human CYP2C9; activation factor at 5 µM; 96,000 tested, 1.4% active; P11712; recombinant CYP2C9, luciferin-H conversion, luminescence; active compounds read high; factor 1 = untreated enzyme, 0 = blocked;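 active means activation factor of 2 or more for CYP2C9 at a 5 µM dose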;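 further: 0 = sulfaphenazole-blocked wells and 1 = vehicle-only wells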
# Target sequence (P11712 whole entry, looked up): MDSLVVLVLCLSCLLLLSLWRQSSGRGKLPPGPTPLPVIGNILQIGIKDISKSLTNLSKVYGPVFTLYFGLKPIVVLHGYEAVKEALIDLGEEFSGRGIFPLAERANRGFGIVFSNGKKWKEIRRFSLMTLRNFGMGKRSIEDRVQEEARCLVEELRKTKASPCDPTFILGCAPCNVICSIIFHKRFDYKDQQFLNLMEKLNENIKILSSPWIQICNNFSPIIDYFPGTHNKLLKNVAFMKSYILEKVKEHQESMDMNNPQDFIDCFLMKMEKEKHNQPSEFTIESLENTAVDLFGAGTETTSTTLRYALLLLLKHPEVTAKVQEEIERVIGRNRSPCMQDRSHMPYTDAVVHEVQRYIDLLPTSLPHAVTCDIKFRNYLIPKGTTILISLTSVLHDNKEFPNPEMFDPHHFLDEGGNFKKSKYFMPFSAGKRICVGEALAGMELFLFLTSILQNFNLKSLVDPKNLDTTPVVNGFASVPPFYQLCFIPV
# CYP2C9 inhib = blocks human cytochrome P450 2C9; 96,000 tested, 20% active; inhibition, % at 5 µM; P11712; AID 777; CYP2C9 Supersomes, luciferin-H conversion, luminescence;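 active means blocking of liver enzyme CYP2C9 beyond about 50% at 5 µM, limit read from the data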
# CYP2C19 inhib = human CYP2C19 inhibition; CYP2C19 Supersomes, luciferin-H EGE luminescence, 30 min; inhibition, % at 5 µM; 96,000 tested, 21% active; AID 778;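 active means CYP2C19 inhibition above a set limit at 5 µM in the primary screen, cut at about 50% in these data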;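 further: plate controls were negative control wells for no effect and 2.5 mM tranylcypromine positive control for full effect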
# CYP2C19 activ = activators of human cytochrome P450 2C19. AID 1025. activation factor at 5 µM. recombinant CYP2C19, luciferin-H EGE luminescence; active compounds read high; 0 = fully inhibited enzyme, 1 = untreated enzyme. 96,000 tested, under 10 active. P33261;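 active means activation factor of at least 2 at 5 µM in the primary screen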;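 further: 0 = wells with 2.5 mM tranylcypromine and 1 = vehicle-only wells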
# Measles CPE = protection of cells from measles virus; Measles virus-infected cells, CPE protection, absorbance; protection (pct of control), % at 4 µM; 140,000 tested, 1.5% active; AID 841; in the data active means protection mostly above about 24%, no sharp cut-off; inactive means mostly below about 26%
# * marks the source's active call; other numbers are inactive results; . = not tested or not shown. This is a sample that favours compounds with a hit; in the whole collection about 22% have one here.
SMILES,CYP2C9 activ,CYP2C9 inhib,CYP2C19 inhib,CYP2C19 activ,Measles CPE
O=P(Cc1ccncc1)(c1ccccc1)c1ccccc1,1,-3,60*,0.4,14
COc1ccc(C2Nc3ccccc3C(=O)N2c2ccccc2)cc1COc1ccccn1 (configuration not stated),0.4,59*,30,0.7,7
O=c1cnc2ccccc2n1CC1CCCCC1,0.7,32,96*,0,7
COC(=O)C1=NN(C(=O)c2cccc(Cl)c2)C(O)(C(C)(C)C)C1 (configuration not stated),.,.,.,.,22
Cc1cc(-n2c(C)cc(C(=O)CN3C(=O)NC4(CCCCCC4)C3=O)c2C)no1,1,-2,47,0.5,2
CC(=O)C1=C(O)C(=O)N(Cc2cccnc2)C1c1ccc(Cl)cc1Cl (configuration not stated),.,.,.,.,17
COc1ccc(NC(=O)O/N=C2/CCCc3ccc(OC)cc32)cc1,0.4,62*,34,0.7,6
Cn1cccc1C1Nc2ccccc2NC2=C1C(=O)CC(C)(C)C2 (configuration not stated),1,0,-33,1.3,24
CC(C)CNS(=O)(=O)c1ccc(NC(=O)Cn2nc(-c3ccc(F)cc3)ccc2=O)cc1,.,.,.,.,14
O=C(O)CCCC(=O)NCc1ccccn1,1,2,1,1,16
CC(C)NS(=O)(=O)c1ccc(NC(=O)C(C)Oc2ccc(C(=O)c3ccccc3)cc2)cc1 (configuration not stated),.,.,.,.,11
O=C(C(=O)N1CCc2ccccc2C1)c1cn(CC(=O)N2CCCCC2)c2ccccc12,.,.,.,.,15
C(=N\n1cncn1)/c1ccc(N2CCOCC2)cc1,0.6,39,63*,0.4,14
Cc1sc2nc(CSc3ccccc3)nc(N3CCOCC3)c2c1C,.,.,.,.,5
COc1ccc(OC)c(C(=O)CN2CCN(S(=O)(=O)c3ccc(Br)cc3)CC2)c1,0.4,58*,83*,0.2,3
COc1ccc(C(=O)NCCSc2ccccc2)cc1,.,.,.,.,6
Cc1ccc(NC(=S)NCCc2c[nH]c3ccccc23)cc1,0.8,19,86*,0.1,11
Cc1ccccc1NS(=O)(=O)c1ccc(NC(=O)c2ccco2)cc1,0.6,36,21,0.8,21
Cc1ccc(C(=O)c2coc3ccc(O)c(Cl)c23)cc1,0.9,6,54*,0.5,6
Cn1cnnc1SCC(=O)NCc1cccc(C(F)(F)F)c1,1,4,48,0.5,30
Cc1cccc(Nc2ncccc2C(=O)O)c1C,0.8,24,3,1,19
O=C(Nc1ccc(-c2noc(CCc3ccccc3)n2)cc1)c1ccco1,0.3,71*,41,0.6,6
COc1cccc(NC(=O)COC(=O)/C=C/c2ccc(Cl)cc2Cl)c1,.,.,.,.,9
CCSC1=C(C#N)C(c2ccc(Cl)cc2)C2=C(CCCC2=O)N1 (configuration not stated),0.1,94*,94*,0.1,9
Clc1cccc(Cl)c1COc1ccccn1,0.6,37,52*,0.5,15
SMILES,CYP2C9 activ,CYP2C9 inhib,CYP2C19 inhib,CYP2C19 activ,Measles CPE
COCCOC(=O)c1c(C)nc(SCC(=O)Nc2ccc(OC)cc2)c(C#N)c1-c1ccco1,0.5,54*,8,0.9,3
O=C(NCCc1ccc(Cl)cc1)C1CCN(S(=O)(=O)N2CCC3(CC2)OCCO3)CC1,0.7,33,77*,0.2,4
Cc1ccc(-c2nn(-c3ccccc3)cc2C(=O)N2CCOCC2)cc1,0.3,71*,54*,0.5,18
CCC1SC2=NC(C)=C(C(=O)OC)C(c3ccc(C(=O)OC)cc3)N2C1=O (configuration not stated),0.5,49,93*,0.1,6
Cc1cc(C)c(COCc2cc(/C=N/O)c(C)cc2C)cc1/C=N/O,0.9,8,36,0.6,1
CCN1c2ccccc2-c2nc3ccccc3n2C1c1ccncc1 (configuration not stated),0,100*,98*,0,18
N#Cc1ccccc1Cn1c(=O)n(CCCC(=O)NCc2ccc3c(c2)OCO3)c(=O)c2ccccc21,.,.,.,.,4
CCCOc1ccc(/C=C/C(=O)Nc2ccc([N+](=O)[O-])cc2)cc1,0.4,59*,42,0.6,51*
O=C(CSc1ncccc1C(=O)O)NCCC1=CCCCC1,0.9,6,0,1,25
O=S(=O)(Nc1cc(Cl)ccn1)c1ccc(Cl)cc1,0.3,74*,47,0.5,4
CCOC(=O)N1CCC(N2C(=O)c3ccccc3C2Nc2ccccc2C)CC1 (configuration not stated),0.2,80*,65*,0.4,10
Cc1ccccc1NC(=O)C1CCCN1S(=O)(=O)c1cccc2cccnc12 (configuration not stated),0,96*,67*,0.3,12
CC1CCc2c(sc3ncnc(N4CCOCC4)c23)C1 (configuration not stated),0.9,13,47,0.5,9
COc1ccc(NC(=O)N2CCN(c3cccc(C(F)(F)F)c3)CC2)cc1,1.3,-31,-10,1.1,10
CCOC(=O)c1ccc(-n2[nH]c(-c3ccccc3)cc2=O)cc1,0.7,32,-13,1.1,7
COc1ccccc1-n1cnnc1SCC(=O)c1ccc[nH]1,0.6,41,59*,0.4,3
O=C(Nc1nccs1)C12CC3CC(C1)CC(C(=O)Nc1nccs1)(C3)C2,0.2,81*,91*,0.1,18
Cc1ccc(SCc2c(C#N)c3ccccc3n2C)cc1,.,.,.,.,6
COc1ccccc1OC(=O)CN1C(=O)c2ccccc2C1=O,1.2,-18,-2,1,3
CC1(c2ccccc2)NC(=O)N(Cc2ccc([N+](=O)[O-])cc2)C1=O (configuration not stated),.,.,.,.,53*
CCCCn1c(-c2ccccc2)nnc1-c1ccccc1,0.9,8,29,0.7,8
CCOc1cc(CNCc2ccncc2)cc(Br)c1OCc1ccc(F)cc1,0.1,91*,80*,0.2,23
COC(=O)c1ccc(O)c(Sc2cc(C(=O)OC)ccc2O)c1,0,100*,88*,0.1,13
CCCCN(C(=O)CN1C(=O)C2CC=CCC2C1=O)c1c(N)n(CCC)c(=O)[nH]c1=O (configuration not stated),0.7,27,-2,1,30
Cc1ccc(C)c(OCCCCCn2ccnc2)c1,0,100*,100*,0,3
SMILES,CYP2C9 activ,CYP2C9 inhib,CYP2C19 inhib,CYP2C19 activ,Measles CPE
CCOc1ccc(OCC)c(N=c2oc3c(C)ncc(CO)c3cc2C(N)=O)c1,0.8,21,-2,1,50*
O=C(NCCCN1CCOCC1)c1cc(-c2ccc(O)cc2)on1,2.2*,-121,-8,1.1,28
Cc1ccc(S(=O)(=O)N2CCOCC2)cc1NC(=O)c1cc2c(s1)CCC2,0.4,64*,52*,0.5,4
Cc1ccc(NC(=O)N(Cc2ccco2)Cc2cc3cc(C)cc(C)c3nc2Cl)cc1,0.5,50*,19,0.8,4
c1ccc(CCn2c(C3CC3)nc3ccccc32)cc1,0.3,66*,98*,0,22
O=C(NC(=S)NCCN1CCOCC1)c1ccc(Cl)cc1Cl,1.1,-8,47,0.5,10
Cc1ccc(C)c2sc(NC(=O)c3ccc(N4CCCCC4)c([N+](=O)[O-])c3)nc12,1.7,-75,17,0.8,10
